Test results from PubChem BioAssay (NCI).
About 83,000 compounds went through this panel and 20% of them were active in at least one assay; those are over-represented in the sample as a whole.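 48-hour exposure, single concentration, 96-well plates; percent growth endpoint where 0 means no net growth. Active: below 10.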 The source made the active and inactive calls.

Assays:
Test in all cases: NCI-60 one-dose screen, 48 h (100 = growth as untreated, 0 = no growth, -100 = all killed)
Settings in all cases: 10 µM unless noted
[1] = system: HCT-15 colon
[2] = system: HT29 colon
[3] = system: SNB-75 CNS
[4] = system: SNB-19 CNS
[5] = system: U251 CNS
[6] = system: PC-3 prostate
[7] = system: SK-MEL-5 melanoma
[8] = system: UACC-62 melanoma
[9] = system: LOX IMVI melanoma
[10] = system: SK-MEL-28 melanoma
[11] = system: EKVX NSCLC
[12] = system: SN12C renal
[13] = system: UO-31 renal
[14] = system: TK-10 renal
[15] = system: ACHN renal
[16] = system: CAKI-1 renal
[17] = system: A498 renal
[18] = system: CCRF-CEM leukemia
[19] = system: MOLT-4 leukemia

Measured: growth

O=C(NOCCO)c1cc(CN2OCCCC2=O)c(F)c(F)c1Nc1ccc(I)cc1F
inactive: [1] 50.6% | [3] 71.5% | [4] 51.8% | [5] 40.6% | [6] 99.3% | [7] 45.7% | [9] 19.4% | [11] 46% | [12] 49.5% | [13] 15% | [14] 36.4% | [15] 49.5% | [16] 40.8% | [18] 101% | [19] 76.6%
active: [2] 8.15% | [8] 4% | [10] 3.09% | [17] -33%

C=CC(=O)Nc1cccc(Oc2nc(Nc3ccc(N4CCN(C)CC4)cc3)nc3ccsc23)c1
inactive: [4] 12.8% | [11] 16.4% | [17] 33.6%
active: [1] -21.9% | [2] -60% | [3] -81.1% | [5] -84.7% | [6] -44.5% | [7] -97.2% | [8] -78.2% | [9] -85% | [10] -91.6% | [12] -70.6% | [13] -89.6% | [14] -79% | [15] -96.6% | [16] -71.4% | [18] 1.89% | [19] -37.7%

Cc1oc2c(C(=O)N/N=C\c3ccc(O)cc3O)c[nH]c2c1C
inactive: [2] 25.6% | [3] 40.2% | [4] 35.5% | [5] 20.2% | [6] 43.4% | [7] 23.6% | [10] 32.1% | [11] 26.6% | [12] 44.5% | [17] 44.6% | [18] 23.9%
active: [1] 9.44% | [8] 2.05% | [9] -7.96% | [13] -0.347% | [14] 6.21% | [15] -7.76% | [16] 1.53% | [19] 8.56%

Cc1csc(-c2nnc(Nc3ccc(Oc4ncccc4-c4ccnc(N)n4)cc3)c3ccccc23)c1
inactive: [1] 37.6% | [2] 10.1% | [3] 61.9% | [4] 43.3% | [5] 37.7% | [6] 59.9% | [7] 54.1% | [8] 21.1% | [9] 25.7% | [10] 18.9% | [11] 64.8% | [12] 52.1% | [13] 32.4% | [14] 39.7% | [15] 38.8% | [16] 50.8% | [17] 56.1% | [18] 25.1% | [19] 32.3%

Cc1cc(Nc2ncc(Cl)c(Nc3ccccc3S(=O)(=O)C(C)C)n2)c(OC(C)C)cc1C1CCNCC1
active: [1] -86.4% | [2] -88.1% | [3] -98.1% | [4] -94.9% | [5] -100% | [6] -92.2% | [7] -98.9% | [8] -95.1% | [9] -90.7% | [10] -99.3% | [11] -87.6% | [12] -87.2% | [13] -96.4% | [14] -96.1% | [15] -100% | [16] -99.5% | [18] -47.5% | [19] -59.9%
inactive: [17] 40.2%

NC(=O)c1c(OCc2c(F)cc(Br)cc2F)nsc1NC(=O)NCCCCN1CCCC1
active: [1] 5.99% | [2] -38.9% | [3] -79.9% | [4] 5.06% | [5] -83.3% | [6] 3.22% | [7] -99.1% | [8] -75.6% | [9] -90.6% | [10] -74.6% | [11] 4.31% | [12] 0.752% | [13] -76.8% | [14] -1.76% | [15] -29.7% | [16] -26.2% | [17] -13.8% | [18] 2.77% | [19] -16.4%

CN(C)C[C@@H]1CCn2cc(c3ccccc32)C2=C(C(=O)NC2=O)c2cn(c3ccccc23)CCO1
inactive: [4] 15.3% | [7] 22.5% | [8] 43% | [11] 30.5% | [14] 11.5%
active: [1] -31.7% | [2] 0.848% | [3] -76.1% | [5] -70.8% | [6] 0.163% | [9] -70.1% | [10] -92.6% | [12] -59.7% | [13] -49.1% | [15] -89.9% | [16] -3.96% | [17] -4.95% | [18] -0.337% | [19] -4.3%

O=C(NC[C@H](O)CO)c1ccncc1Nc1ccc(I)cc1F
active: [2] 8.1% | [8] -7.65% | [10] -12.7% | [17] -21.9%
inactive: [1] 43.9% | [3] 73.4% | [4] 51.5% | [5] 55.3% | [6] 86.4% | [7] 44.5% | [9] 25.2% | [11] 45.1% | [12] 60.3% | [13] 35.1% | [14] 40.5% | [15] 41.4% | [16] 32.7% | [18] 102% | [19] 90.3%

CN(C)CCOC(=O)Nc1nc2ccc(Sc3ccccc3)cc2[nH]1
active: [2] 1.58% | [3] -10.2% | [17] -3.9%
inactive: [1] 33.2% | [4] 36.4% | [5] 26.5% | [6] 28% | [7] 19.3% | [8] 42.4% | [9] 32.1% | [10] 63.7% | [11] 47.1% | [12] 40.5% | [13] 31.5% | [14] 49.4% | [15] 46.2% | [16] 33.9% | [18] 22.4% | [19] 41%

O=C(CNc1nc2ccccc2s1)Nc1ccc(-c2nc3ccccc3s2)cc1
inactive: [1] 105% | [2] 109% | [3] 99% | [4] 100% | [5] 89.1% | [6] 95% | [7] 103% | [8] 94.6% | [9] 75.8% | [10] 113% | [11] 110% | [12] 103% | [13] 80.5% | [14] 96.7% | [15] 107% | [16] 100% | [17] 93.8% | [18] 111% | [19] 84.2%

O=C1C=CC2(NN=C(c3ccccc3)N2c2ccccc2)c2cccc(O)c21 (centres undefined)
inactive: [1] 16.8% | [2] 44.3% | [3] 19.9% | [4] 32% | [5] 11.2% | [6] 36% | [10] 38.2% | [11] 57.9% | [13] 22.1% | [14] 91.6% | [15] 55.2% | [16] 81.7% | [17] 103% | [18] 76.5% | [19] 71.7%
active: [7] -91.5% | [8] -50.4% | [9] -5.86% | [12] 7.23%

Cc1cc(Nc2cc(N3CCN(C)CC3)nc(Sc3ccc(NC(=O)C4CC4)cc3)n2)n[nH]1
inactive: [1] 40.2% | [4] 46.8% | [5] 30% | [6] 35.2% | [8] 13% | [10] 34.4% | [11] 76.6% | [12] 33.4% | [13] 22.3% | [14] 38.8% | [15] 42.4% | [16] 31.8% | [18] 35.6% | [19] 26%
active: [2] 0.79% | [3] 0.133% | [7] 9.58% | [9] -69.2% | [17] -16%

COc1cc(OC)c(/C=C/S(=O)(=O)Cc2ccc(OC)c(NCC(=O)O)c2)c(OC)c1
active: [2] 0.285% | [7] -12.1% | [17] -4.03%
inactive: [1] 11.8% | [3] 18.2% | [4] 29.4% | [5] 11.4% | [6] 21.9% | [8] 37.4% | [9] 16% | [10] 65.9% | [11] 27.3% | [12] 34% | [13] 36.3% | [14] 49.7% | [15] 30.2% | [16] 18.2% | [18] 16.2% | [19] 14.5%

COc1ccc(C(=O)c2cc(OC)c(OC)c(OC)c2)cc1/C=C/C(=O)c1ccc(F)cc1
inactive: [1] 23.9% | [2] 13.6% | [3] 58.7% | [4] 71.3% | [5] 34.1% | [6] 76.7% | [7] 57% | [8] 45.5% | [10] 13.1% | [11] 90.1% | [12] 64.7% | [13] 56.3% | [14] 82.9% | [16] 81.5% | [17] 80.9%
active: [9] -56.5% | [15] -70.3% | [18] 2.64% | [19] 0.641%

Cc1cc2c(F)c(Oc3ncnn4cc(OC[C@@H](C)OC(=O)[C@H](C)N)c(C)c34)ccc2[nH]1
active: [2] 6.32% | [8] 2.73%
inactive: [1] 38.6% | [3] 55.6% | [4] 51.8% | [5] 44.8% | [6] 54.5% | [7] 42.6% | [9] 26.5% | [10] 10.5% | [11] 61.2% | [12] 55.6% | [13] 36.3% | [14] 35.6% | [15] 46.8% | [16] 48.8% | [17] 21.7% | [18] 45.4% | [19] 48.3%

COc1cc2c(c(OC)c1)C1c3ccccc3NC(=O)N1CC2 (centres undefined)
active: [2] 6.37% | [3] 7.13% | [17] -7.8%
inactive: [1] 18% | [4] 44.7% | [5] 16.8% | [6] 22.6% | [7] 15.7% | [8] 15.6% | [9] 41.3% | [10] 49.8% | [11] 42.1% | [12] 39% | [13] 36.8% | [14] 49.5% | [15] 44.9% | [16] 34.3% | [18] 10.7% | [19] 30.6%
